Laboratory results as given in PubChem BioAssay (EPA / NIEHS).
Results filed as inconclusive are left out. Activity calls are given as the source filed them. Rule for the calls: active = hit-call score of the fitted dose curve at least 0.9, where 1 is the maximum; inconclusive = response in the unintended direction; inactive = score below 0.9.

How the values were obtained:
[1] = biological target: human Caspase 5 (CASP5), CASP5 (gene 838) (UniProt P51878); test: NVS_ENZ_hCASP5: NovaScreen (NVS) Enzymatic Assay for human Caspase 5 (CASP5) (AID 2283137)
Chain of human Caspase 5 (CASP5), CASP5 (gene 838) (P51878 whole entry, looked up): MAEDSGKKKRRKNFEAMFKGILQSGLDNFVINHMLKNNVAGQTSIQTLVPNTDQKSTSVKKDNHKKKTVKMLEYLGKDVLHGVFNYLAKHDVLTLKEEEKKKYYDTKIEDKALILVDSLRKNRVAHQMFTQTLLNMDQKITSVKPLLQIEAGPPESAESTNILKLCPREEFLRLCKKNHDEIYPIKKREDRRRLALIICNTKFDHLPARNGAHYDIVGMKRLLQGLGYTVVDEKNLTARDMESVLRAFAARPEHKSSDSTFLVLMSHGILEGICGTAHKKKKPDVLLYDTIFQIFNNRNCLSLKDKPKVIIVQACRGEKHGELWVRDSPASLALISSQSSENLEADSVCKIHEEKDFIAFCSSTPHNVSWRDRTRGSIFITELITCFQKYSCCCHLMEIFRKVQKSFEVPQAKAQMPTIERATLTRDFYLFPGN
In short: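 Recombinant E. coli-expressed human caspase 5 in a cell-free enzyme assay; fluorescence intensity read 2 hours after chemical dosing. Single-concentration duplicate screen at 25 uM, then concentration-response up to 50 uM for hits; DMSO negative control.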

[2] = biological target: human Beta-secretase (BACE), BACE1 (gene 23621) (UniProt P56817); test: NVS_ENZ_hBACE: NovaScreen (NVS) Enzymatic Assay for human Beta-secretase (BACE) (AID 2283140);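 note: hits are inhibitors that reduce fluorescent substrate signal versus DMSO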
Chain of human Beta-secretase (BACE), BACE1 (gene 23621) (P56817 whole entry, looked up): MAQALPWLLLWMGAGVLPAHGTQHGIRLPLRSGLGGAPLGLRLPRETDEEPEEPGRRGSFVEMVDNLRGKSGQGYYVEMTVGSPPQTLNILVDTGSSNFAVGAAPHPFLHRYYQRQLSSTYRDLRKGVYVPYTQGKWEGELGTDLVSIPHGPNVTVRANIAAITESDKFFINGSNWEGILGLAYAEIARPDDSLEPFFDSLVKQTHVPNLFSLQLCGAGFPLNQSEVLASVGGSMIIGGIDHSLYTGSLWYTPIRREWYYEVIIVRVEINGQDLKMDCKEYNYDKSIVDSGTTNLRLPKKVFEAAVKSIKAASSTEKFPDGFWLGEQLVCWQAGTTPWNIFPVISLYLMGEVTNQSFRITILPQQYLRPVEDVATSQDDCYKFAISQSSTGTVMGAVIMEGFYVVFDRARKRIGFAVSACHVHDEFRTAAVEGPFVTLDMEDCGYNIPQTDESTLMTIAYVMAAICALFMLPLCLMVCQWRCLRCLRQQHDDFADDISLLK
In short: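 Cell-free fluorescence-intensity assay of recombinant BACE1 expressed in SF9 cells, read 1 hour after dosing. Loss of signal indicates reduced protease activity, fitted relative to DMSO negative control. Primary screen at 25 uM in duplicate; actives followed in concentration series.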

[3] = biological target: human Colony Stimulating Factor 1 Receptor (CSF1R), CSF1R (gene 1436) (UniProt P07333); test: NVS_ENZ_hCSF1R: NovaScreen (NVS) Enzymatic Assay for human Colony Stimulating Factor 1 Receptor (CSF1R) (AID 2283150)
In short: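 Cell-free recombinant human CSF1R kinase with fluorescent substrate, product separated by electrophoretic mobility shift; read 1 h after dosing. Primary screen at 25 uM in duplicate, actives then in concentration-response up to 50 uM, relative to DMSO.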

[4] = biological target: human Elastase, ELANE (gene 1991) (UniProt P08246); test: NVS_ENZ_hElastase: NovaScreen (NVS) Enzymatic Assay for human Elastase (AID 2283153)
In short: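 Cell-free elastase from human neutrophils, 1.5 h after dosing, activity read by absorbance. Primary screen in duplicate at 25 uM; hits (e.g., 30% inhibition) rerun in singleton concentration-response up to 50 uM, fitted versus DMSO.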

[5] = biological target: human Esterase Plasma (ES), BCHE (gene 590) (UniProt P06276); test: NVS_ENZ_hES: NovaScreen (NVS) Enzymatic Assay for human Esterase Plasma (ES) (AID 2283157)
Chain of human Esterase Plasma (ES), BCHE (gene 590) (P06276 whole entry, looked up): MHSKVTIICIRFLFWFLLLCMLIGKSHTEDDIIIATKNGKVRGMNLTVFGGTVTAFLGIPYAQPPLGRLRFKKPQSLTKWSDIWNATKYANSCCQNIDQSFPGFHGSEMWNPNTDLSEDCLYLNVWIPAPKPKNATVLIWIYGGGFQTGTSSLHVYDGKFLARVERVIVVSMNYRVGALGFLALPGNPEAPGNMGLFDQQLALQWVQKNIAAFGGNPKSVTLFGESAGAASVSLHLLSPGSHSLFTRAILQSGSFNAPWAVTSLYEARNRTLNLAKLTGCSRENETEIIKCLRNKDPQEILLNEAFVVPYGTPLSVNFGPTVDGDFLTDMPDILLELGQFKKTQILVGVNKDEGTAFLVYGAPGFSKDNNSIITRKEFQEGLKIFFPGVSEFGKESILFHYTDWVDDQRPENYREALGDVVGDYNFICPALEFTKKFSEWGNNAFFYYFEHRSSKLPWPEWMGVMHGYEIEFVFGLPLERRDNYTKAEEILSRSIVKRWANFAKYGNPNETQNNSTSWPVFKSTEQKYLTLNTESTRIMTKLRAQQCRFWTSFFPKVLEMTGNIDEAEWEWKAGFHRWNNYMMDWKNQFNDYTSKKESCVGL
In short: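 Chemicals were added to plasma-extracted human enzyme in a cell-free format, and activity was read colorimetrically after 0.25 hour. Activity loss was referenced to DMSO; concentration-response top dose was 50 uM.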

[6] = biological target: human Ephrin type-A Receptor 1 (EphA1), EPHA1 (gene 2041) (UniProt P21709); test: NVS_ENZ_hEphA1: NovaScreen (NVS) Enzymatic Assay for human Ephrin type-A Receptor 1 (EphA1) (AID 2283158);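 note: activity is signal loss versus DMSO meaning EphA1 kinase inhibition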
Chain of human Ephrin type-A Receptor 1 (EphA1), EPHA1 (gene 2041) (P21709 whole entry, looked up): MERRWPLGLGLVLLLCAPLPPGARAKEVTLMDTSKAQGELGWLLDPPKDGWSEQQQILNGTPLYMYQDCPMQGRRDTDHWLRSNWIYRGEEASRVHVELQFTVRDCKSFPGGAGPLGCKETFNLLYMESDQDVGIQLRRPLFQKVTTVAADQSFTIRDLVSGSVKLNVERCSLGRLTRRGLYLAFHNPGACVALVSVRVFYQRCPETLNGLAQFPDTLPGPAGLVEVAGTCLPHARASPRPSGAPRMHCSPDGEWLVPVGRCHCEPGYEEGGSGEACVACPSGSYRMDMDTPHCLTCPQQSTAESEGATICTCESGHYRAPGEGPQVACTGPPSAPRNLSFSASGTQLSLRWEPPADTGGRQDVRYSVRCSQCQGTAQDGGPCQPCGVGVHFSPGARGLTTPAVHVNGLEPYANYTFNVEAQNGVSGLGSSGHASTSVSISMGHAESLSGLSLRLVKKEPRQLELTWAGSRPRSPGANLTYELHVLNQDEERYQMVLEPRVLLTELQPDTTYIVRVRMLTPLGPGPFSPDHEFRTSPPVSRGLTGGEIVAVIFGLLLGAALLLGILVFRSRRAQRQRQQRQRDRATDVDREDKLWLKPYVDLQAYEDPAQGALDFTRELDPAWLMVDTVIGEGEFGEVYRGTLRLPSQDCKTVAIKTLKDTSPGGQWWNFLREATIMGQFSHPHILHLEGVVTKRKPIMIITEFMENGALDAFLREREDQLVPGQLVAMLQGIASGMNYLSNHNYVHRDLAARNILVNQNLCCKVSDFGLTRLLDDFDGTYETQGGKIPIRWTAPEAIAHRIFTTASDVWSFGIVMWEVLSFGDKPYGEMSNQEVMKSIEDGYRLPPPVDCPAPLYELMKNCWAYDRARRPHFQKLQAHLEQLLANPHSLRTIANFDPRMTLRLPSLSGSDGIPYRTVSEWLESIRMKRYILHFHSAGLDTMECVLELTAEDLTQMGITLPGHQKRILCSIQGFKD
In short: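 Biochemical kinase assay run cell-free; 1 h incubation; readout is fluorescence with mobility-shift separation of product. Concentration-response up to 50 uM for actives from a 25 uM screen.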

[7] = biological target: human Casein Kinase 1-delta (CK1D), CSNK1D (gene 1453) (UniProt P48730); test: NVS_ENZ_hCK1D: NovaScreen (NVS) Enzymatic Assay for human Casein Kinase 1-delta (CK1D) (AID 2283148)
In short: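 Recombinant human CK1-delta, cell-free; fluorescent substrate with electrophoretic mobility-shift separation of product, read 1 h after dosing. Single 25 uM duplicate screen, then concentration-response up to 50 uM; loss of signal vs DMSO.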

Caspase-3 (Homo sapiens) = Caspase-3 (Homo sapiens) (UniProt P42574); test: NVS_ENZ_hCASP3: NovaScreen (NVS) Enzymatic Assay for human Caspase 3 (CASP3) (AID 2283139)
Chain of Caspase-3 (Homo sapiens) (P42574 whole entry, looked up): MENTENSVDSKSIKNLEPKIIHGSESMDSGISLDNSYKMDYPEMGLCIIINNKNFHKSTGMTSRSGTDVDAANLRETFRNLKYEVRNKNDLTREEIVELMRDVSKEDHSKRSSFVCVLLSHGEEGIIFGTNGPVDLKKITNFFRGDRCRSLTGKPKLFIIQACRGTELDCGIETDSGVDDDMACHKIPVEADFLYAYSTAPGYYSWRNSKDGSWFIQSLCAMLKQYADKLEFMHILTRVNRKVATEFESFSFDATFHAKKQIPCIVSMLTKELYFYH
In short: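 Recombinant human caspase-3 from E. coli with a fluorogenic substrate, read by fluorescence 1 h after dosing. Primary screen in duplicate at 25 uM. Actives (for example ≥30% inhibition) rerun as concentration-response up to 50 uM.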

[8] = biological target: Histone deacetylase 3 (Homo sapiens) (UniProt O15379); test: NVS_ENZ_hHDAC3: NovaScreen (NVS) Enzymatic Assay for human Histone Deacetylase 3 (HDAC3) (AID 2283163)
Chain of Histone deacetylase 3 (Homo sapiens) (O15379 whole entry, looked up): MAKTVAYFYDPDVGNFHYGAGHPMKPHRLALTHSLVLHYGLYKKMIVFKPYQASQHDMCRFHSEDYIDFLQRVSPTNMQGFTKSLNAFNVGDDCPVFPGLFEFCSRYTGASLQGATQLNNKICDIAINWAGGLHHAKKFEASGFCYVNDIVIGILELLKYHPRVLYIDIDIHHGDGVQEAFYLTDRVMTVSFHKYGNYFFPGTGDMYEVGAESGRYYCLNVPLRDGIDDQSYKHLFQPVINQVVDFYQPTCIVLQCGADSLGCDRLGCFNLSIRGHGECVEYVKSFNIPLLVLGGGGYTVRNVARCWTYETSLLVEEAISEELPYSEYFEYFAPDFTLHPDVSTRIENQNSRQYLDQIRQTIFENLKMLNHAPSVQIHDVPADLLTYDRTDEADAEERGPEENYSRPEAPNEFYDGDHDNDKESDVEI
In short: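 Recombinant human HDAC3 with fluorescent substrate, 1 h after dosing; product separated from substrate by electrophoretic mobility shift and read by fluorescence. Primary screen at 25 uM in duplicate; actives (e.g. ≥30% inhibition) retested in concentration-response up to 50 uM.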

[9] = biological target: human AMP-activated Protein Kinase, alpha 1 (AMPKa1), PRKAA1 (gene 5562) (UniProt Q13131); test: NVS_ENZ_hAMPKa1: NovaScreen (NVS) Enzymatic Assay for human AMP-activated Protein Kinase, alpha 1 (AMPKa1) (AID 2283130)
In short: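 Recombinant human AMPKα1 activity was measured cell-free by fluorescent substrate conversion with electrophoretic mobility-shift separation, 1 h after dosing. Duplicate single-point screening was at 25 uM; actives (≥30% inhibition) were retested in concentration-response up to 50 uM.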

[10] = biological target: human Caspase 8 (CASP8), CASP8 (gene 841) (UniProt Q14790); test: NVS_ENZ_hCASP8: NovaScreen (NVS) Enzymatic Assay for human Caspase 8 (CASP8) (AID 2283146)
In short: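 E. coli-expressed enzyme was used in a cell-free fluorogenic substrate assay read 1 h after dosing. Loss of signal was scored relative to DMSO, and the primary screen was run in duplicate at 25 uM.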

[11] = biological target: human Epidermal Growth Factor Receptor (EGFR), EGFR (gene 1956) (UniProt P00533); test: NVS_ENZ_hEGFR: NovaScreen (NVS) Enzymatic Assay for human Epidermal Growth Factor Receptor (EGFR) (AID 2283151)
In short: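 Cell-free kinase assay, fluorescence plus electrophoretic mobility shift separating substrate and product, read 1 hour after dosing; loss of signal vs DMSO. Duplicate screen at 25 uM, then concentration-response to 50 uM.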

[12] = biological target: human Fibroblast Growth Factor Receptor 1 (FGFR1), FGFR1 (gene 2260) (UniProt P11362); test: NVS_ENZ_hFGFR1: NovaScreen (NVS) Enzymatic Assay for human Fibroblast Growth Factor Receptor 1 (FGFR1) (AID 2283159);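 note: hits lower the signal so potencies describe inhibitors of the kinase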
In short: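 Cell-free recombinant kinase with fluorescent substrate, product separated by electrophoretic mobility shift; read 1 hour after dosing, loss of signal relative to DMSO. Initial screen in duplicate at 25 uM, actives followed in concentration series.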

[13] = biological target: Protein deacetylase HDAC6 (Homo sapiens) (UniProt Q9UBN7); test: NVS_ENZ_hHDAC6: NovaScreen (NVS) Enzymatic Assay for human Histone Deacetylase 6 (HDAC6) (AID 2283164)
Chain of Protein deacetylase HDAC6 (Homo sapiens) (Q9UBN7 whole entry, looked up): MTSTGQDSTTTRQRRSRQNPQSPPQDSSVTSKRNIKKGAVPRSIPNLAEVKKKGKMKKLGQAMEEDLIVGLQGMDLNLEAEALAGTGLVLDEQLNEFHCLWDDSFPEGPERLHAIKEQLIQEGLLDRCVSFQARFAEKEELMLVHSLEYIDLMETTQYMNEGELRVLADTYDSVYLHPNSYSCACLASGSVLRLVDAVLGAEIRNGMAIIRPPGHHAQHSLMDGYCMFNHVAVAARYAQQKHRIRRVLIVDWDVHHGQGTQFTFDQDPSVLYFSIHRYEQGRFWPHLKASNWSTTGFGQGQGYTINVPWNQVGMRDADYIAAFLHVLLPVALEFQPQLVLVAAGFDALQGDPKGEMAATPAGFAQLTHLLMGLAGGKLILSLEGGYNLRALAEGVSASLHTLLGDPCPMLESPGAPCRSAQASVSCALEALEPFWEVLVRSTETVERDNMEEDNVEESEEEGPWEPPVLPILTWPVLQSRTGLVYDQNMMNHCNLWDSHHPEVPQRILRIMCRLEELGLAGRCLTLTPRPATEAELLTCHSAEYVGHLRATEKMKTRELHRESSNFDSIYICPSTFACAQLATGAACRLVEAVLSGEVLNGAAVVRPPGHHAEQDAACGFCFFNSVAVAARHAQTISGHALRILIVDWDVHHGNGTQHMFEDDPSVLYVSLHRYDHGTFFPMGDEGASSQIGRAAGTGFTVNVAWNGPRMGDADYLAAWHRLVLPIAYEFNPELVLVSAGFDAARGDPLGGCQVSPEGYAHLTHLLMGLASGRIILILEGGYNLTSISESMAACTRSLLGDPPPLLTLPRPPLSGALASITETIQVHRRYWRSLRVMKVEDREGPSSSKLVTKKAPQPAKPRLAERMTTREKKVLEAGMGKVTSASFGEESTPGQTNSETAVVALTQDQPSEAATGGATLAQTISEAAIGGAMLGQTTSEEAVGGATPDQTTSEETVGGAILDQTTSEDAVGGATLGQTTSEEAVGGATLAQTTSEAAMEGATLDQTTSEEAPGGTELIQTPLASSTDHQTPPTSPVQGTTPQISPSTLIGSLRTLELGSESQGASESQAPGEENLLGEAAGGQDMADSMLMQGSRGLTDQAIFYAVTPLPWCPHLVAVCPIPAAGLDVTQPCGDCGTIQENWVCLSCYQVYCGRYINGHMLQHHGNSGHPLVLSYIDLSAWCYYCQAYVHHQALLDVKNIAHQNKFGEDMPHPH
In short: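 Recombinant human HDAC6 with fluorescent substrate, 1 h; product separated from substrate by electrophoretic mobility shift. Primary screen in duplicate at 25 uM; actives retested singly in concentration-response up to 50 uM, fitted relative to DMSO.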

[14] = biological target: human AKT serine/threonine Kinase 1 (AKT1), AKT1 (gene 207) (UniProt P31749); test: NVS_ENZ_hAKT1: NovaScreen (NVS) Enzymatic Assay for human AKT serine/threonine Kinase 1 (AKT1) (AID 2283138)
Chain of human AKT serine/threonine Kinase 1 (AKT1), AKT1 (gene 207) (P31749 whole entry, looked up): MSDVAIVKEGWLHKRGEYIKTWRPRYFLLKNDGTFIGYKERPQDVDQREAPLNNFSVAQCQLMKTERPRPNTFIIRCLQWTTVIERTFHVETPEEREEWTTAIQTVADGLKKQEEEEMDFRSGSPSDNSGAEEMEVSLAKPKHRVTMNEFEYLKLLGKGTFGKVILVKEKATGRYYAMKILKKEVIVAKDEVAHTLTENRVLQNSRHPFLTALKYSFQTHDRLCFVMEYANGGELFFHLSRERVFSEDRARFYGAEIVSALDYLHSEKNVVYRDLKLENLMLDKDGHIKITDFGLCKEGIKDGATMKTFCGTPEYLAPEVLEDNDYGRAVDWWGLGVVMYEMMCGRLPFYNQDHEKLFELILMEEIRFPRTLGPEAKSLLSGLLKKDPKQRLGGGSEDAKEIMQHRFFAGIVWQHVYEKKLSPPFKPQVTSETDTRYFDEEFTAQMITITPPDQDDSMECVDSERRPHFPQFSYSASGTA
In short: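 Cell-free recombinant enzyme with substrate; activity read by fluorescence intensity after electrophoretic mobility shift separating substrate from product, 1 h after dosing. Single-concentration duplicates at 25 uM, then singleton concentration-response up to 50 uM; loss of signal versus DMSO.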

[15] = biological target: human Ephrin type-B Receptor 2 (EphB2), EPHB2 (gene 2048) (UniProt P29323); test: NVS_ENZ_hEphB2: NovaScreen (NVS) Enzymatic Assay for human Ephrin type-B Receptor 2 (EphB2) (AID 2283156)
In short: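 Recombinant kinase with fluorescent substrate, product separated by electrophoretic mobility shift, read 1 h after dosing. Duplicate 25 uM screen, then singleton concentration-response to 50 uM max; loss of signal versus DMSO.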

Cn1sc(Cl)cc1=O
outcome [1]: inactive
outcome [2]: inactive
outcome [3]: inactive
outcome [4]: inactive
outcome [5]: inactive

O=[N+]([O-])c1ccc2c3c(cccc13)CC2
AC50 [1]: 25 µM (active)
outcome [6]: inactive

CCCCCCCCc1ccc(O)cc1
outcome [1]: inactive
outcome [7]: inactive
outcome [3]: inactive

COc1cc2c(cc1OC)[C@@]13CCN4CC5=CCO[C@H]6CC(=O)N2[C@H]1[C@H]6[C@H]5C[C@H]43
AC50 [2]: 6.44 µM (active)
outcome [6]: inactive

O=[N+]([O-])c1ccc(O)c([N+](=O)[O-])c1
outcome (Caspase-3 (Homo sapiens)): inactive
outcome [7]: inactive
outcome [8]: inactive

CC(C)CCCCCCOC(=O)c1ccccc1C(=O)OCCCCCCC(C)C
AC50 [2]: 8.09 µM (active)

CC(=O)[O][Hg][c]1ccccc1
AC50 [9]: 14 µM (active)
AC50 [1]: 1.8 µM (active)
AC50 (Caspase-3 (Homo sapiens)): 25 µM (active)
AC50 [10]: 8.22 µM (active)
AC50 [11]: 9.71 µM (active)
outcome [5]: inactive
AC50 [12]: 33.4 µM (active)
AC50 [8]: 9.74 µM (active)
AC50 [13]: 2.32 µM (active)

C[C@]12CCC(=O)C[C@@H]1CC[C@@H]1[C@@H]2CC[C@]2(C)[C@@H](O)CC[C@@H]12
outcome [13]: inactive

CCCCCCCCC(=O)NCc1ccc(O)c(OC)c1
outcome [6]: inactive

Nc1cccc(Cl)c1
outcome [6]: inactive

CCC(=O)C(CC(C)N(C)C)(c1ccccc1)c1ccccc1 (centres undefined)
outcome [14]: inactive
AC50 [5]: 15.6 µM (active)

C(=NC1CCCCC1)=NC1CCCCC1
outcome [6]: inactive

O=C(Nc1ccc2[nH]ccc2c1)c1cc2cc(F)ccc2n1Cc1cccc(F)c1
outcome [2]: inactive

O=C(O)C(F)(F)C(F)(F)C(F)(F)C(F)(F)C(F)(F)C(F)(F)F
AC50 [2]: 18.6 µM (active)

C=C(C)C(=O)[O][Sn]([CH2]CCC)([CH2]CCC)[CH2]CCC
AC50 [2]: 8.77 µM (active)
outcome [4]: inactive

O=C(O)C(Cl)(Cl)Cl
outcome [15]: inactive

CC(Br)C(=O)O (centres undefined)
outcome [6]: inactive

CCOP(=S)(OCC)SCSP(=S)(OCC)OCC
outcome [14]: inactive
outcome [5]: inactive
